The results in this text go back to PubChem BioAssay (Tox21).

Several values for one entry are separate records, joined by “and”; a condition that tells them apart may be missing. Identical values can stand only once. Results filed as inconclusive are left out. Some structures have more than one record in an assay (separate samples or runs), and their calls can disagree. Activity calls are given as the source filed them. Unless noted, calls follow the shape of the dose curve; as a rule, active = well fitted curve in the direction sought with a large enough effect in the repeat runs; inconclusive = weak or mixed curves; inactive = no such curve, though single readings can be large; an effect the other way counts as inactive or inconclusive.

Test [1] deals with Thyrotropin-releasing hormone receptor (Homo sapiens) (UniProt P34981). In words: qHTS assay to identify small molecule agonists of the thyrotropin-releasing hormone receptor (TRHR) signaling pathway (AID 1346891; calls by dose curve;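 also: HEK293 cells expressing TRHR with calcium dye readout; series mostly up to about 58 µM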). The method in brief: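 Cells: TRHR-Hek293, seeded and incubated 18 h. Dye loading: 2 h at 37 °C. Compound added from DMSO stock by pin tool. Read-out: kinetic calcium fluorescence over 3 min.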
(In general: In qHTS, concentration-response curves come from the screen itself.)

A short description of test [2]: Caspase-3/7 induction in HepG2 cells by small molecules, qHTS assay (AID 1346978). Also: nearly all actives have a fitted effect of over 15% in size. The method in brief:
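Wild-type HepG2 cells, 2,000/well, settled 5 hr at 37 C and 5% CO2, then compound-treated for 17 hr; caspase-3/7 activity read by luminescent Caspase-Glo 3/7 after 30 min at room temperature.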

The nature of test [3]: Caspase-3/7 induction in CHO-K1 cells by small molecules, qHTS cell viability counter screen (AID 1346979). Also: nearly all actives have a fitted effect of over 35% in size. Also: potency is read from the fitted curve at half-maximal effect. The method in brief: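 Cytotoxicity counter screen run in parallel with the caspase-3/7 assay: CHO-K1 cells, 16hr compound treatment at 37C, then CellTiter-Fluor for 1hr before fluorescence reading.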
The nature of test [4]: Caspase-3/7 induction in CHO-K1 cells by small molecules, qHTS assay (AID 1346980). Also: nearly all actives have a fitted effect of over 15% in size. The method in brief:
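Wild-type CHO-K1 cells exposed to compounds for 17hr at 37 C, 5% CO2. Caspase-3/7 activity then measured by Caspase-Glo 3/7 luminescence after 30min at room temperature.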

The nature of test [5]: Caspase-3/7 induction in HepG2 cells by small molecules, qHTS cell viability counter screen (AID 1346981). Also: nearly all actives have a fitted effect of over 30% in size. Also: potency is read from the fitted curve at half-maximal effect. The method in brief:
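HepG2, WT, 2,000 cells/well; 5 hr pre-incubation 37 C/5% CO2; compound pin-transferred from DMSO; 16 hr exposure; CellTiter-Fluor, 1 hr; fluorescence read.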

The target of test [6] is Nuclear receptor subfamily 1 group I member 2 (Homo sapiens) (UniProt O75469). As to the kind of experiment: Human pregnane X receptor (PXR) small molecule agonists, qHTS assay (AID 1346982). Also: nearly all actives have a fitted effect of over 35% in size. Also: potency is read from the fitted curve at half-maximal effect. The procedure, abridged:
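Luciferase signal from ONE-Glo (30 min, room temperature) measured activation of hPXR-driven CYP3A4 reporter expression in PXR-Luc HepG2 cells treated with compounds for 24 hr at 37 C.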

The nature of test [7]: Human pregnane X receptor (PXR) small molecule agonists, qHTS cell viability counter screen (AID 1346977). Also: nearly all actives have a fitted effect of over 50% in size. The method in brief: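 Cytotoxicity counter screen run in the same wells as the PXR luciferase assay, using PXR-Luc HepG2 cells in charcoal-stripped serum medium. Viability: CellTiter-Fluor fluorescence after 24hr compound treatment.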
For test [8], the target named is Nuclear receptor subfamily 1 group I member 2 (Rattus norvegicus) (UniProt Q9R1A7). As to the kind of experiment: Rat pregnane X receptor (rPXR) activation by small molecules, qHTS assay (AID 1346983). Also: nearly all actives have a fitted effect of over 20% in size. To be noted: rPXR luciferase reporter cells, One-Glo luminescence, 24 h; stronger effect = higher value. The method in brief: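 Cell-based rPXR activation assay: rPXR cells, 2,000 per well, rested 5hr at 37 C, then exposed to compounds in DMSO for 24 hr at 37 C. Luciferase activity read by One-Glo luminescence after 30 min at room temperature.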

Test [9] concerns the target Nuclear receptor subfamily 1 group I member 2 (Homo sapiens) (UniProt O75469). In words: CYP3A4 induction through human pregnane X receptor (PXR) by small molecules, qHTS assay (AID 1346984). Also: nearly all actives have a fitted effect of over 40% in size. Also: potency is read from the fitted curve at half-maximal effect. The procedure, abridged: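 Luminescence readout: luciferase signal after One-Glo (30 min, room temperature), following 3 h at 37C with 3uM final Luciferin-IPA P450 substrate. Cells were DPX-2 (HepG2, PXR/CYP3A4-luc co-transfected) dosed for 24 h.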

Test [10] shares this target. As to the kind of experiment: Human pregnane X receptor (PXR) activation by small molecules, qHTS assay (AID 1346985). Also: nearly all actives have a fitted effect of over 40% in size. The method in brief:
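DPX-2 cells (HepG2 co-transfected with a PXR response element and a CYP3A4-promoter luciferase construct) were seeded at 2,000 per well, rested 5 hr at 37C, then exposed to DMSO-dissolved compounds for 24 hr. Activation was read as luciferase luminescence.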
% is scaled to controls: 0 for no effect and ±100 for the full control effect.

Chain of Nuclear receptor subfamily 1 group I member 2 (Rattus norvegicus) (Q9R1A7 whole entry, looked up): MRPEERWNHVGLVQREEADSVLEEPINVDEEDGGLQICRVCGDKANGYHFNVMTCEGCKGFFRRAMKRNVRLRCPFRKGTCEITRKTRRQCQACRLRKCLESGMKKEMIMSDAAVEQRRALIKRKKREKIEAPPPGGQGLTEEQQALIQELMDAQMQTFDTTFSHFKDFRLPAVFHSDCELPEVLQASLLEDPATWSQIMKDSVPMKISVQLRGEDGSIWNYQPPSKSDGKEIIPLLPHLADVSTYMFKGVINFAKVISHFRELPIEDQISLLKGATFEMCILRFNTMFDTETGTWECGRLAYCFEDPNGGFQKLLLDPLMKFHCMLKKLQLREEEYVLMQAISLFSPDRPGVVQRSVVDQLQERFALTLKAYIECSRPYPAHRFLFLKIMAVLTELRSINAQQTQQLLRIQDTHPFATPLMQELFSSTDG
Chain of Nuclear receptor subfamily 1 group I member 2 (Homo sapiens) (O75469 whole entry, looked up): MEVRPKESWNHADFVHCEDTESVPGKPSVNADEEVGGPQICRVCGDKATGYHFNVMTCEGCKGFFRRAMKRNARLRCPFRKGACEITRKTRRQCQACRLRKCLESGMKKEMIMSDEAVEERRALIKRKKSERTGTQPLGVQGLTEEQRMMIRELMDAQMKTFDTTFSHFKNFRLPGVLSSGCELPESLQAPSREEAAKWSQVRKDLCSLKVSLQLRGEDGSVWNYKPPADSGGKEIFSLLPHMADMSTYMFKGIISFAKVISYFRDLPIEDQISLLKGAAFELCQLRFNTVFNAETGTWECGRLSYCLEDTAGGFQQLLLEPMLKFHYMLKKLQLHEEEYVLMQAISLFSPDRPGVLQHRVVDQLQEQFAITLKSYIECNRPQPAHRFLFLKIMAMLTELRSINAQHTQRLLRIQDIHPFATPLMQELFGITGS
Chain of Thyrotropin-releasing hormone receptor (Homo sapiens) (P34981 whole entry, looked up): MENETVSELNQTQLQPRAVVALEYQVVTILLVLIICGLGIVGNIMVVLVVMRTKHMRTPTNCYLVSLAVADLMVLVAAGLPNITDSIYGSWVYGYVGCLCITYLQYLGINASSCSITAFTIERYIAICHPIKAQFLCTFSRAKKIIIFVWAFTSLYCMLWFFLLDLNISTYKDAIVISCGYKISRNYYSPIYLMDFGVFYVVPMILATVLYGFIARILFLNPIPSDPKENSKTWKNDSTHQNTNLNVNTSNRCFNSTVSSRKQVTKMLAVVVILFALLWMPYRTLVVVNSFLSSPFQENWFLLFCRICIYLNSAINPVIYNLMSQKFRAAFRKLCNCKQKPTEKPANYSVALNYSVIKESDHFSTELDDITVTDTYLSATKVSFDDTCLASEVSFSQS

`c1ccc(Oc2ccccc2)cc1`: the compound was called inactive in [1] and in test [4]. The Potency result in test [2], in test [3], in [5] and in test [6] was “inactive” each time.

In the case of `COc1ccccc1OCC(O)CO` (stereo not given), the compound was classed as inactive in test [1] and in test [4]. The Potency result in [2], in [3] and in test [5] was “inactive” each time.

Turning to `CCCCCCCCCCCCCCCCO`, the compound was called inactive in [1], in [4] and in test [10]. For the same compound, the Potency result in test [7], in test [2], in [3], in test [5], in test [6] and in test [9] was “inactive” each time. Moreover, in test [8], the max activation was -1.74% (inactive).

As to `C[Si]1(C)O[Si](C)(C)O[Si](C)(C)O[Si](C)(C)O1`, the outcome in [1] and in test [4] was inactive. The Potency result in test [7], in test [2], in [3], in test [5] and in test [6] was “inactive” throughout.

Consider `COC(=O)CCCC(=O)OC`, for which the compound was called inactive in test [1] and in test [4]. For the same compound, the Potency entry in test [2], in test [5] and in test [6] was “inactive” throughout. Moreover, the Potency in test [3] was 54 µM (active) and inactive.

With `O=S(=O)(O)c1ccc(N=Nc2c(O)ccc3cc(S(=O)(=O)O)ccc23)cc1`, the compound was called inactive in [1] and in [4]. Besides, the Potency result in test [2] and in test [6] was “inactive” in each case. Moreover, the Potency is 54.7 µM (active) and 27.3 µM (active) in test [3]; 54.7 µM (active) and 30.6 µM (active) in [5].

With `CCCOC(=O)c1ccccc1`, the result in test [1], in [4] and in [10] was inactive. The Potency result in [7], in test [2], in test [3], in test [5], in [6] and in [9] was “inactive” in each case. In addition, the max activation in test [8] was -6.55% (inactive).

Regarding `O=[N+]([O-])c1ccc2nc[nH]c2c1`, the call in [1] and in test [4] was inactive. The Potency entry in test [2], in test [3], in test [5] and in [6] was “inactive” in each case.

For the compound `N[C@H](Cc1c[nH]c2ccccc12)C(=O)O`, the result in test [1], in test [4] and in [10] was inactive. The Potency result in test [7], in [2], in [3], in test [5] and in test [6] was “inactive” throughout. In addition, the max activation in [8] is -2.63% (inactive).

As for `OCc1ccccc1`, the compound was called inactive in test [1], in test [4] and in [10]. Also, the Potency result in test [7], in test [2], in test [3], in test [5], in [6] and in test [9] was “inactive” in each case. Besides, the max activation in test [8] was -0.795% (inactive).

Turning to `CC(=O)Oc1ccc(C)cc1`, the outcome in test [1], in test [4] and in [10] was inactive. The Potency entry in test [7], in test [2], in [3], in test [5], in [6] and in test [9] was “inactive” each time. For the same compound, the max activation in test [8] is -1.62% (inactive).

With `O=C1C(c2[nH]c3ccccc3c2O)=Nc2ccccc21`, the compound was called inactive in [1], in test [4] and in [10]. In addition, the Potency result in [7], in test [2], in [3], in test [5] and in test [6] was “inactive” in each case. Moreover, the max activation in test [8] was 3.64% (inactive). The Potency in [9] was 0.891 µM (active).

Consider `Clc1ccccn1`, for which the call in test [1] and in test [4] was inactive. The Potency result in [7], in [2], in test [3], in test [5] and in [6] was “inactive” in each case.

Turning to `O=C(O)Cn1c(=O)n(Cc2ccc(Br)cc2F)c(=O)c2ccc(Cl)cc21`, the compound was called inactive in test [1] and in test [4]. The Potency entry in test [7] and in test [2] was “inactive” each time.

For the compound `CCOC(=O)c1ccc(N)cc1`, the result in [1], in test [4] and in test [10] was inactive. Moreover, the Potency result in [7], in test [2], in test [3], in [5], in test [6] and in [9] was “inactive” each time. In addition, the max activation in test [8] was -0.927% (inactive).

Take `CC(CCl)OP(=O)(OC(C)CCl)OC(C)CCl` (stereo not given): the outcome in test [1] and in [4] was inactive. Besides, the Potency result in test [2], in [3] and in [5] was “inactive” throughout. The Potency in test [6] is 36.3 µM (active).

In the case of `COc1cc(OC)c(C(=O)CCCN2CCCC2)c(OC)c1`, the outcome in [1] and in test [4] was inactive. Further, the Potency result in test [7], in test [2], in test [3] and in [5] was “inactive” throughout. Besides, the max activation in [8] was -3.14% (inactive).

Regarding `OC1C(O)C(O)C(O)C(O)C1O` (stereo not given), the compound was classed as inactive in test [1], in test [4] and in test [10]. Besides, the Potency entry in test [7], in test [2], in [3], in test [5], in test [6] and in [9] was “inactive” in each case. The max activation in test [8] is -0.165% (inactive).

For `CCNC(=S)NCC`, the call in test [1] and in test [4] was inactive. Moreover, the Potency result in test [7], in test [2], in test [3], in test [5] and in [6] was “inactive” throughout.

`CCCCCCCCCCCCCCCC(=O)OC(C)C`: the compound was classed as inactive in test [1], in [4] and in [10]. The Potency result in test [2], in test [3], in test [5], in test [6] and in test [9] was “inactive” each time. Moreover, the max activation in [8] was -0.875% (inactive).

For `C=CC(C)CCCC(C)(C)O` (stereo not given), the Potency result in [7], in test [2], in test [3], in [5] and in [6] was “inactive” in each case. Also, the compound was classed as inactive in test [4].

For `C[C@]12CCC(=O)C=C1CC[C@@H]1[C@@H]2[C@@H](O)C[C@@]2(C)[C@H]1CC[C@]2(O)C(=O)CO`, the compound was called inactive in [1] and in [4]. In addition, the Potency result in test [2], in [3] and in test [5] was “inactive” throughout. In addition, the max activation in test [8] is 9.15% (inactive).

With `NCCN1CCNCC1`, the Potency result in test [7], in test [2], in [3], in test [5] and in test [6] was “inactive” in each case. The compound was called inactive in test [4].

For the compound `C[C@]12CC[C@@H]3c4ccc(O)cc4CC[C@H]3[C@@H]1C[C@@H](O)[C@@H]2O`, the Potency result in test [2], in test [3], in test [5], in [6] and in test [9] was “inactive” in each case. The call in test [4] and in [10] was inactive. In test [8], the max activation is -0.315% (inactive).

Consider `CCNc1cccc(C)c1`, for which the Potency entry in test [2], in test [3], in test [5] and in [6] was “inactive” in each case. The outcome in test [4] was inactive.

In the case of `Cc1ccc(C(C)C)c(O)c1`, the compound was called inactive in test [1], in test [4] and in [10]. Besides, the Potency result in test [2], in [3], in test [5], in test [6] and in [9] was “inactive” throughout. The max activation in [8] was -2.47% (inactive).
